High-throughput results from PubChem BioAssay.
A selection: hits, their analogues and other compounds. The true share with any hit is near 4.3%.
Peg3 promoter = inhibitors of Peg3 promoter; HeLa PEG-Prom luciferase reporter, luminescence, overnight; inhibition, % at 20 µM; 1.7% of 360,000 active; AID 588405;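 active = inhibition of at least 50% at 20 µM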
TRPM1 prom inh = MITF TRPM1 promoter inhibition in SK-MEL-5 cells | SK-MEL-5 TRPM1 promoter luciferase, 24 h | AID 488899 | 0.83% of 330,000 active | inhibition, % at 12.5 µM;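 active = mean inhibition across replicates of 60% or more, whatever share of single replicates reaches that level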
HIF-2a block = inhibitors of HIF-2a; 786-0 RCC cells HIF-2a reporter, luciferase luminescence, overnight; AID 624352; 0.72% of 360,000 active; inhibition, % at 18.8 µM;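 active = inhibition of the luminescence signal of 40% or more relative to plate controls, in a single-dose primary screen at 18.75 µM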
CHOP inhibitor = inhibitors of CHOP induction in ER stress response; CHO-K1 CHOP-promoter luciferase, tunicamycin-induced, 15-18 h; inhibition, % at 10 µM; 3.8% of 220,000 active;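 active = compounds that reduced the stress-induced luciferase reporter signal by more than about 70% of percent inhibition, limit read from the data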
KKLEB cytotox = CF airway cell cytotoxicity counter-screen; KKLEB CF airway cells viability, ATPlite luminescence, overnight; stronger effect = lower value; cells stimulated with P. aeruginosa culture filtrate; activity change (cytotoxicity), % at 5 µM; 0.36% of 360,000 active;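 active = corrected activity change at or below -50% at 5 µM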
CF NFkB block = inhibitors of cystic fibrosis induced NF-kB; KKLEB NF-kB-GFP reporter, PAF-induced, GFP fluorescence overnight; inhibition, % at 5 µM; 0.86% of 360,000 active; AID 588850;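 active = at least 50% inhibition at 5 µM, scaled per plate between neutral and stimulator controls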;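 also: PAF is a Pseudomonas aeruginosa culture filtrate used as stimulus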
A number is an active result; – = inactive; · = not tested or not shown; ! = a repeat was not active.

SMILES	Peg3 promoter	TRPM1 prom inh	HIF-2a block	CHOP inhibitor	KKLEB cytotox	CF NFkB block
Cc1ccc(-c2onc(C)c2C)cc1S(=O)(=O)N1CCOc2ccccc21	52	–	–	·	–	–
CCOC(=O)CNc1nc(Cl)nc(Nc2ccc(C)cc2)n1	–	–	–	70	–	–
CCCCC(CC)CO (configuration not stated)	110	–	–	·	–	–
Cc1ccc2cc(C)c(N3CCN(c4ccccn4)CC3)nc2c1	–	–	–	73.8	–	–
Cc1[nH]c2ccccc2c1C(=O)/C=C/c1ccccc1Cl	–	–	–	90	–	–
COc1ccc(-n2c(C)cc(C(=O)CN3C(=O)c4ccccc4C3=O)c2C)cc1	–	–	–	–	–	–
CN(C(=O)c1cc(S(=O)(=O)N2CCCCC2)c[nH]1)C1CCCCC1	–	·	–	·	–	–
Cc1ccc(S(=O)(=O)N(C)C[C@@H]2Oc3ccc(NC(=O)Nc4cccc5ccccc45)cc3C(=O)N([C@H](C)CO)C[C@H]2C)cc1	–	–	–	·	–	–
Cc1ccc2nsnc2c1S(=O)(=O)N(Cc1cc2cccc(C)c2[nH]c1=O)CC1CCCO1 (configuration not stated)	84.1	–	–	–	–	–
Cn1cnc([N+](=O)[O-])c1S(=O)(=O)Oc1ccccc1	103	–	–	·	–	–
Cc1ccc(Cl)cc1N1CCN(C(=O)CSc2nnc3n2C(C)(C)Cc2ccccc2-3)CC1	–	–	–	81	–	–
CC(C)C(=O)NC(c1ccc([N+](=O)[O-])cc1)c1c(O)ccc2ccccc12 (configuration not stated)	51.8	–	–	–	–	–
CC1=NOC(=O)/C1=C\c1ccc(-c2ccc(Cl)c(C(=O)O)c2)o1	–	–	–	–	–	–
Cc1nn2c(N)c(C#N)cnc2c1-c1ccccc1	–	–	–	–	–	–
CC(=O)c1cccc(N(C(=O)c2ccco2)C(C(=O)NC2CCCC2)c2ccccc2F)c1 (configuration not stated)	–	–	–	·	–	–
CCCOc1ccc(C(=O)NNC(=S)NC(=O)c2cc(-c3ccc(Cl)cc3)nc3ccccc23)cc1	–	–	–	72	–	–
CCOC(=O)C1(C)CCCN(C(=O)c2cc(F)ccc2C)C1 (configuration not stated)	–	·	–	·	–	–
CCOc1cc(N2CCOCC2)c(OCC)cc1NC(=O)c1ccc(OCc2c(C)noc2C)c(OC)c1	50.5	–	–	–	–	–
CCC(C)(C)NC(=O)C(c1ccc(C)o1)N(Cc1cccs1)C(=O)Cn1nnc2ccccc21 (configuration not stated)	–	–	–	77	–	–
Nc1cccc2cccc([N+](=O)[O-])c12	–	–	–	·	–	–
COc1cc(-c2noc(C)c2C#Cc2ccc(N)cc2)cc(OC)c1OC	–	–	–	·	–	52
COc1ccc(-n2nnnc2C(c2cccc(OC)c2OC)N2CCN(C/C=C/c3ccccc3)CC2)cc1 (configuration not stated)	–	·	–	·	–	–
Clc1ccc(OCCCNCc2ccccc2)c2ccccc12	93.0	–	–	·	-53.2	–
O=C(COC(=O)c1ccccc1O)Nc1ccc(OC(F)F)cc1	–	–	–	72.4	–	–
CCc1nc(SCC(=O)Nc2c(C)nn(C)c2C)c2cnn(-c3ccccc3)c2n1	·	·	·	90	·	·
SMILES	Peg3 promoter	TRPM1 prom inh	HIF-2a block	CHOP inhibitor	KKLEB cytotox	CF NFkB block
CCc1cccc(CC)c1N1C(=O)C2=C(SCCCS2)C1=O	–	·	–	·	–	–
Cc1cc(-c2nnc(SCC(=O)Nc3nc(-c4ccccc4)cs3)o2)no1	–	–	–	–	–	–
Cn1c2c(c(=O)n(C)c1=O)CN(CC1CCCO1)CN2 (configuration not stated)	–	–	–	73.0	–	–
COc1ccc(NC(=O)c2ccco2)cc1N	–	–	–	70	–	–
CCOC(=O)/C=C/C(=O)Nc1ccc(S(=O)(=O)N(C)c2ccccc2)cc1	59	–	–	–	–	–
O=C1c2ccccc2C(c2nnnn2-c2ccc3c(c2)OCCO3)N1Cc1cccs1 (configuration not stated)	·	·	–	·	·	·
CC(=O)Nc1nc(C)c(-c2csc(Nc3ccccn3)n2)s1	–	–	–	–	–	56.1!
